# PubChem BioAssay (EPA / NIEHS)
# “And” between values parts separate entries of the source, which are not always exact repeats. Equal values may be shown once. Some compounds were tested as several samples or in several runs, with calls that do not always agree. The source made the active and inactive calls. The calls were made as follows: active = hit-call score of the fitted dose curve at least 0.9, where 1 is the maximum; inactive = score below 0.9.
# Key:
# [1] = ATG_E_Box_CIS: Attagene CIS-FACTORIAL HepG2 Assay for human Enhancer Box (E-box) (AID 2282936); details: HepG2 E-box cis-reporter transcription, actives raise or lower the signal
# How it was run: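 DMSO served as negative control and baseline for bidirectional fitting. Human hepatoma HepG2 cells, transiently transfected with cis-reporter constructs, were dosed 24 h; reporter mRNA read by RT-PCR and capillary electrophoresis.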
# [2] = ATG_EGR_CIS: Attagene CIS-FACTORIAL HepG2 Assay for human Early Growth Response 1 (EGR1) (AID 2282938); details: HepG2 Attagene CIS-FACTORIAL EGR reporter mRNA; actives raise or lower the signal
# How it was run: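 Transient transfection of human HepG2 with multiple cis-regulated reporter units, chemical exposure 24 h, total RNA isolated. Reverse transcription, PCR, fluorescent labelling and capillary electrophoresis quantify reporter transcripts; activity fitted bidirectionally against DMSO.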
# [3] = ATG_M_19_CIS: Attagene CIS-FACTORIAL HepG2 Assay for M19 Transcription Factor (Internal Marker) (AID 2282939); details: HepG2 Attagene CIS-FACTORIAL M19 internal marker reporter; actives raise or lower the signal
# How it was run: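 Background-control endpoint from a multiplexed HepG2 reporter panel. Cells carrying cis-regulated reporter constructs are treated 24 h, then reporter transcripts are amplified, fluorescently labelled and sized by capillary electrophoresis. DMSO defines baseline.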
# [4] = ATG_ERE_CIS: Attagene CIS-FACTORIAL HepG2 Assay for Estrogen Response Element (ERE) (AID 2282940); details: HepG2 ERE cis-reporter, Attagene RNA transcript; actives raise or lower the signal
# How it was run: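 Cells used were human hepatoma HepG2, transfected with multiple reporter transcription units under cis-regulatory promoters. Reporter mRNA, read 24 h post-dosing via fluorescent RT-PCR products on capillary electrophoresis, was fitted bidirectionally relative to DMSO.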
# [5] = ATG_Ets_CIS: Attagene CIS-FACTORIAL HepG2 Assay for human Erythroblast Transformation Specific (ETS) (AID 2282941); details: HepG2 ETS cis-reporter transcription, actives raise or lower the signal
# How it was run: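 HepG2 cells transiently transfected with cis-promoter reporter transcription units were dosed for 24 h; reporter mRNA was measured by RT-PCR, 6-FAM primer extension, HpaI digestion and capillary electrophoresis, with bidirectional fitting against DMSO baseline.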
# [6] = biological target: Hepatocyte nuclear factor 3-beta (Homo sapiens) (UniProt Q9Y261); assay: ATG_FoxA2_CIS: Attagene CIS-FACTORIAL HepG2 Assay for human Forkhead box A2 (FOXA2) (AID 2282942); details: HepG2 cis-reporter transcription factor activity, 24 h; actives raise or lower the signal
# Hepatocyte nuclear factor 3-beta (Homo sapiens), sequence (Q9Y261 whole entry, looked up): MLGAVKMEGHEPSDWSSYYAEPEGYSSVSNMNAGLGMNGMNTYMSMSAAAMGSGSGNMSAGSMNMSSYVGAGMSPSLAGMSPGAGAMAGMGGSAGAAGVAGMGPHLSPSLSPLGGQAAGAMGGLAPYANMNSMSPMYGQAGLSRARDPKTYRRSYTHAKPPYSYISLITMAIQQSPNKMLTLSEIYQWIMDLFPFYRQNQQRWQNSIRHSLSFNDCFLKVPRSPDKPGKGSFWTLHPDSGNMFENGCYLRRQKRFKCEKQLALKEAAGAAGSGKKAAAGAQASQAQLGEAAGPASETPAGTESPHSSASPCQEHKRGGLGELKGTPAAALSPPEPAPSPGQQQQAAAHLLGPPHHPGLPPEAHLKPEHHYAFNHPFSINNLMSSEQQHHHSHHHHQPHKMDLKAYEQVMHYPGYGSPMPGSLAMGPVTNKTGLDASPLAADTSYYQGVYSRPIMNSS
# How it was run: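 Transient MRTU transfection of HepG2 liver cells; 24 h treatment; total RNA → oligo(dT) RT → PCR → FAM primer extension → HpaI cut → CE. Bidirectional fit vs DMSO.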
# [7] = ATG_FoxO_CIS: Attagene CIS-FACTORIAL HepG2 Assay for human Forkhead box O (FoxO) (AID 2282943); details: HepG2 Attagene cis-reporter, FoxO element, mRNA; actives raise or lower the signal
# How it was run: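 Human hepatoma HepG2 cells carry transiently introduced reporter transcription units controlled by cis promoter elements. Chemical treatment lasted 24 h, and mRNA signal was compared with DMSO.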
# [8] = ATG_GATA_CIS: Attagene CIS-FACTORIAL HepG2 Assay for human GATA Binding Protein (AID 2282944); details: HepG2 GATA cis-element reporter, Attagene multiplex mRNA; actives raise or lower the signal
# How it was run: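 Endogenous transcription factor activity was captured through cis-promoter-driven reporters in transfected HepG2 cells. After 24 h exposure, reporter transcripts were quantified by RT-PCR with fluorescent capillary electrophoresis, and responses fitted both directions against DMSO.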
# [9] = ATG_GRE_CIS: Attagene CIS-FACTORIAL HepG2 Assay for human Glucocorticoid Response Elements (GRE) (AID 2282947); details: HepG2 GRE cis-reporter, Attagene multiplex mRNA; actives raise or lower the signal
# How it was run: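 Assay uses human hepatoma HepG2 cells transfected with cis-promoter reporter units, exposed 24 h. mRNA from reporters detected by RT-PCR plus capillary electrophoresis; DMSO serves as negative control and baseline.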
# [10] = ATG_ISRE_CIS: Attagene CIS-FACTORIAL HepG2 Assay for human Interferon Regulatory Factor 1 (IRF1) binding to an Interferon-Stimulated Response Element (ISRE) (AID 2282948); details: HepG2 ISRE cis-reporter (Attagene), mRNA transcription readout; actives raise or lower the signal
# How it was run: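 HepG2 cells transiently transfected with multiplexed cis-promoter reporter units; after 24 h compound exposure, reporter mRNA quantified by RT-PCR, FAM labelling, HpaI digestion and capillary electrophoresis. Bidirectional fit versus DMSO baseline.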
# [11] = ATG_M_32_CIS: Attagene CIS-FACTORIAL HepG2 Assay for M32 Transcription Factor (Internal Marker) (AID 2282949); details: HepG2 Attagene cis-factorial M32 reporter, mRNA; actives raise or lower the signal;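 also: background control marker of the multiplexed CIS panel rather than a real target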
# How it was run: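 Internal background marker read-out: RT-PCR/capillary electrophoresis fluorescence of reporter transcripts from transiently transfected HepG2 cells after 24 h chemical exposure. Activity fitted bidirectionally relative to DMSO negative control.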
# [12] = biological target: Hypoxia-inducible factor 1-alpha (Homo sapiens) (UniProt Q16665); assay: ATG_HIF1a_CIS: Attagene CIS-FACTORIAL HepG2 Assay for human Hypoxia Inducible Factor 1 (HIF1A) (AID 2282951); details: HepG2 Attagene cis-factorial HIF1a reporter transcription; actives raise or lower the signal
# Hypoxia-inducible factor 1-alpha (Homo sapiens), sequence (Q16665 whole entry, looked up, the tested form may be a part): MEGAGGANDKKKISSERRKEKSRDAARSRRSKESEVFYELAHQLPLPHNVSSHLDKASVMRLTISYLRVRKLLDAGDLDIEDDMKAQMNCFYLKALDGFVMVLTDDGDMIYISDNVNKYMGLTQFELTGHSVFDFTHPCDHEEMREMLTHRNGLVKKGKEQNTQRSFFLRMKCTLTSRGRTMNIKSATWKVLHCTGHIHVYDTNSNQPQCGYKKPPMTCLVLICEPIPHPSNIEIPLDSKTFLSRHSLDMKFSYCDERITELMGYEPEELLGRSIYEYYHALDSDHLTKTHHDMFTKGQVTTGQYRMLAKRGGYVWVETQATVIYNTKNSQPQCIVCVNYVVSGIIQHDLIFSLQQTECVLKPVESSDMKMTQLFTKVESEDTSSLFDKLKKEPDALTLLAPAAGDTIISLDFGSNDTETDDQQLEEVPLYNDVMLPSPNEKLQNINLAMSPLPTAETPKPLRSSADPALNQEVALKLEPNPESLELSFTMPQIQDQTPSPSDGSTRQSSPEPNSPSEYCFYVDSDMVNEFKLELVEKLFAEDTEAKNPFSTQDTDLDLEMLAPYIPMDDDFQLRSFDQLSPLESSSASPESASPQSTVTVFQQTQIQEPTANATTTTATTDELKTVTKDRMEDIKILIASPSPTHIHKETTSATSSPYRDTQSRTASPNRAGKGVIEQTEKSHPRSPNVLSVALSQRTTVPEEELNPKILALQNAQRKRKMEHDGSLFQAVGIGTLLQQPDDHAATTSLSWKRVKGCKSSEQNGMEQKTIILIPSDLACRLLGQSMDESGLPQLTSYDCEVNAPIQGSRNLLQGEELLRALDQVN
# How it was run: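 Transient MRTU transfection of human HepG2 liver cells, 24 h compound treatment, then total RNA isolation, oligo(dT) reverse transcription, PCR amplification, fluorescent labelling and capillary electrophoresis of reporter fragments. Gain or loss relative to DMSO.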
# [13] = biological target: Heat shock factor protein 1 (Homo sapiens) (UniProt Q00613); assay: ATG_HSE_CIS: Attagene CIS-FACTORIAL HepG2 Assay for human Heat Shock Transcription Factor 1 (HSE) (AID 2282953); details: HepG2 HSE cis-reporter, Attagene RNA transcription; actives raise or lower the signal
# Heat shock factor protein 1 (Homo sapiens), sequence (Q00613 whole entry, looked up, the tested form may be a part): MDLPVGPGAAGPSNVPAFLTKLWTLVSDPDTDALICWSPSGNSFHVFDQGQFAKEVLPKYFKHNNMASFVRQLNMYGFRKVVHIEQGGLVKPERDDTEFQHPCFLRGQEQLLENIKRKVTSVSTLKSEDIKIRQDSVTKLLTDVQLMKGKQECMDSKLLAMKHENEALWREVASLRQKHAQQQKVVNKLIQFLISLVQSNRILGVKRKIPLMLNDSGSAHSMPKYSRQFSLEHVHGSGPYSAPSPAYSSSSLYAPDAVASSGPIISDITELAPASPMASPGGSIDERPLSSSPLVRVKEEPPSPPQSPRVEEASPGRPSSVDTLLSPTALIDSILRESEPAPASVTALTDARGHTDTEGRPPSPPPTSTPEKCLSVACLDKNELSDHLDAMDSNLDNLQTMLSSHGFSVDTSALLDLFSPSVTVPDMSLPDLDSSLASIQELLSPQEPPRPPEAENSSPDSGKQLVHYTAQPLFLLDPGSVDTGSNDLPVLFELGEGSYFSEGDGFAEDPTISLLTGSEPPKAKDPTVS
# How it was run: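 Cells were transfected with cis-element-driven reporter constructs, dosed for 24 h, then total RNA was reverse-transcribed and reporter cDNA amplified, FAM-labelled and digested with HpaI. Fragments were resolved by capillary electrophoresis; gain or loss was fitted against DMSO.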
# [14] = ATG_MRE_CIS: Attagene CIS-FACTORIAL HepG2 Assay for human Metal Responsive Element (MRE) (AID 2282954); details: HepG2 MRE cis-reporter transcription, Attagene multiplex; actives raise or lower the signal
# How it was run: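 After a 24 h chemical exposure, transiently transfected HepG2 cells yield RNA whose reporter sequences are amplified, FAM-labelled and sized by capillary electrophoresis. Curves are fitted bidirectionally relative to DMSO.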
# [15] = ATG_GLI_CIS: Attagene CIS-FACTORIAL HepG2 Assay for human Zinc Finger Protein GLI1 (AID 2282945); details: HepG2, Attagene cis-factorial reporter mRNA, GLI element; actives raise or lower the signal
# How it was run: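 Bidirectional curve fits relative to DMSO, using reporter mRNA levels from RT-PCR plus capillary electrophoresis. Cells were HepG2 transiently carrying cis-regulated reporter constructs, harvested 24 h after dosing.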
# [16] = biological target: Bile acid receptor (Homo sapiens) (UniProt Q96RI1); assay: ATG_IR1_CIS: Attagene CIS-FACTORIAL HepG2 Assay for human Nuclear Receptor Subfamily 1 Group H Member 4 (NR1H4), IR1 submotif (AID 2282946); details: IR1 reporter transcription, actives raise or lower the signal
# Bile acid receptor (Homo sapiens), sequence (Q96RI1 whole entry, looked up, the tested form may be a part): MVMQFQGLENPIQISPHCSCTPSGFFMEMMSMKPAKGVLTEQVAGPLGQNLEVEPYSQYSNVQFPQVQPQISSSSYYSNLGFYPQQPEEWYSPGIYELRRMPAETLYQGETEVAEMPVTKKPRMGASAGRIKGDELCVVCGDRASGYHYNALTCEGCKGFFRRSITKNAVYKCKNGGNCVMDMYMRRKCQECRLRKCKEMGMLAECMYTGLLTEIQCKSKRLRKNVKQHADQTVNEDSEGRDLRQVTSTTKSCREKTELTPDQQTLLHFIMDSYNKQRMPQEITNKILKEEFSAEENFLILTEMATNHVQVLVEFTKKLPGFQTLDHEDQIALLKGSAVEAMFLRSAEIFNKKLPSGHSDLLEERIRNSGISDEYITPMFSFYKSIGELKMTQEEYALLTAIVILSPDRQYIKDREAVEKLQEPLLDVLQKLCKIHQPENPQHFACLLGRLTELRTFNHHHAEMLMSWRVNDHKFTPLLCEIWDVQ
# How it was run: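 Cells (human HepG2) carry transiently transfected cis-promoter reporter transcription units. Compounds are incubated 24 h, total RNA is reverse-transcribed and amplified, and labelled fragments are resolved by capillary electrophoresis. Curves use DMSO as baseline.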
# [17] = biological target: Hepatocyte nuclear factor 6 (Homo sapiens) (UniProt Q9UBC0); assay: ATG_HNF6_CIS: Attagene CIS-FACTORIAL HepG2 Assay for human Hepatocyte Nuclear Factor 6 (HNF6) (AID 2282952); details: HepG2 Attagene cis-factorial HNF6 reporter transcription; actives raise or lower the signal
# Hepatocyte nuclear factor 6 (Homo sapiens), sequence (Q9UBC0 whole entry, looked up, the tested form may be a part): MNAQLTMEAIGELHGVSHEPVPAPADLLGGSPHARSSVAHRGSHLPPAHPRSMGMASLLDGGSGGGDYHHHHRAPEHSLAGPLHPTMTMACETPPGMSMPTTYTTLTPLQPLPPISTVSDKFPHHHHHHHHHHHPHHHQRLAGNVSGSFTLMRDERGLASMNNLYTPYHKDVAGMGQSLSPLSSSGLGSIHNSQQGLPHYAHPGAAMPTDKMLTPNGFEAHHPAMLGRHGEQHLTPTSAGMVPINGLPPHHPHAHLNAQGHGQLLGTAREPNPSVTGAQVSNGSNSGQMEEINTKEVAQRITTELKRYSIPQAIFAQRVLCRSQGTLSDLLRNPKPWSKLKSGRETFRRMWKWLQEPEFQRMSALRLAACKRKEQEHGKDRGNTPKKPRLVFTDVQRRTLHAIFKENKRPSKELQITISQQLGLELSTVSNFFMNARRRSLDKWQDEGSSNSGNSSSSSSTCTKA
# How it was run: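 HepG2 cells transiently transfected with cis-element-driven multiplexed reporter units measuring endogenous transcription factor activity. After 24 h exposure, reporter mRNA quantified by RT-PCR, FAM-labelled fragments and capillary electrophoresis; bidirectional fitting versus DMSO.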
# [18] = ATG_PBREM_CIS: Attagene CIS-FACTORIAL HepG2 Assay for human Phenobarbital-responsive Enhancer Module (PBREM) (AID 2282955); details: HepG2 PBREM cis-reporter, Attagene multiplexed transcription; actives raise or lower the signal
# How it was run: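 Endogenous transcription factors in human liver HepG2 cells drive a PBREM cis-element reporter, whose transcript level after 24 h treatment is quantified by RT-PCR with capillary electrophoresis; activity fitted in both directions against DMSO.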
# [19] = ATG_M_61_CIS: Attagene CIS-FACTORIAL HepG2 Assay for M61 Transcription Factor (Internal Marker) (AID 2282937); details: HepG2 Attagene CIS-FACTORIAL M61 internal marker reporter; actives raise or lower the signal
# How it was run: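 Human liver HepG2, transient MRTU transfection (cis promoter elements), 24 h compound. Total RNA → oligo(dT) RT → PCR → FAM label → HpaI → CE. Internal background marker; bidirectional fitting, DMSO = baseline.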
# [20] = ATG_M_06_CIS: Attagene CIS-FACTORIAL HepG2 Assay for M06 Transcription Factor (Internal Marker) (AID 2282950); details: HepG2 Attagene CIS-FACTORIAL M06 internal marker reporter; actives raise or lower the signal
# How it was run: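 Steps: transfect HepG2 with multiplexed cis-element reporter constructs; dose chemical 24 h; extract RNA with DNase treatment; reverse-transcribe, PCR-amplify, 6-FAM label, HpaI digest; separate fragments by capillary electrophoresis. Activity fitted both directions versus DMSO.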
smiles,measurement,setting,value
O=C(O)C(F)(F)C(F)(F)C(F)(F)C(F)(F)C(F)(F)F,outcome,[1],inactive
same,outcome,[2],inactive
same,outcome,[3],inactive
same,outcome,[4],inactive
same,outcome,[5],inactive
same,outcome,[6],inactive
same,outcome,[7],inactive
same,outcome,[8],inactive
same,outcome,[9],inactive
same,outcome,[10],inactive
same,outcome,[11],inactive
same,AC50,[12],5.86 µM (active)
same,outcome,[12],inactive
same,outcome,[13],inactive
same,outcome,[14],inactive
CC(c1ccc(O)cc1)(c1ccc(O)cc1)c1ccc(O)cc1,AC50,[1],14.7 µM (active)
same,AC50,[2],12.8 µM (active)
same,outcome,[3],inactive
same,AC50,[4],95.5 nM (active)
same,outcome,[5],inactive
same,outcome,[6],inactive
same,outcome,[7],inactive
same,outcome,[8],inactive
same,outcome,[15],inactive
same,AC50,[16],11.1 µM (active)
same,AC50,[10],16.1 µM (active)
same,outcome,[11],inactive
same,AC50,[12],13.8 µM (active)
same,AC50,[17],18.6 µM (active)
same,outcome,[13],inactive
same,AC50,[14],13.5 µM (active)
same,outcome,[18],inactive
CC#Cc1cc(C)nc(Nc2ccccc2)n1,AC50,[1],140 µM (active)
same,AC50,[2],67.5 µM (active)
same,outcome,[3],inactive
same,outcome,[4],inactive
same,outcome,[5],inactive
same,outcome,[6],inactive
same,outcome,[7],inactive
same,outcome,[8],inactive
same,outcome,[15],inactive
same,outcome,[10],inactive
same,outcome,[11],inactive
same,outcome,[12],inactive
same,outcome,[17],inactive
same,outcome,[13],inactive
same,AC50,[14],68.2 µM (active)
CCNc1nc(NC(C)C)nc(SC)n1,outcome,[1],inactive
same,outcome,[19],inactive
same,outcome,[2],inactive
same,outcome,[3],inactive
same,outcome,[5],inactive
same,outcome,[6],inactive
same,outcome,[7],inactive
same,outcome,[8],inactive
same,outcome,[10],inactive
same,outcome,[11],inactive
same,outcome,[20],inactive
same,outcome,[12],inactive
same,outcome,[13],inactive
same,outcome,[14],inactive
same,outcome,[18],inactive
Oc1ccc(C(c2ccc(O)cc2)(C(F)(F)F)C(F)(F)F)cc1,outcome,[1],inactive
same,AC50,[2],11.1 µM (active) and 16.5 µM (active)
same,outcome,[2],inactive
same,outcome,[3],inactive
same,AC50,[4],127 nM (active) [middle of 4 runs]
same,AC50,[5],15.5 µM (active) and 17.5 µM (active)
same,outcome,[5],inactive
same,outcome,[6],inactive
same,outcome,[7],inactive
same,outcome,[8],inactive
same,outcome,[15],inactive
same,AC50,[10],20.1 µM (active) and 11.1 µM (active)
same,outcome,[10],inactive
same,outcome,[11],inactive
same,outcome,[12],inactive
same,AC50,[13],16.3 µM (active) [middle of 4 runs]
same,AC50,[14],16.2 µM (active) [middle of 4 runs]
same,outcome,[18],inactive
Cc1cc(-c2ccc(N)c(C)c2)ccc1N,outcome,[1],inactive
same,outcome,[2],inactive
same,outcome,[3],inactive
same,AC50,[4],14.6 µM (active) and 12.8 µM (active)
same,outcome,[5],inactive
same,outcome,[6],inactive
same,outcome,[7],inactive
same,outcome,[8],inactive
same,outcome,[15],inactive
same,outcome,[10],inactive
same,outcome,[11],inactive
same,outcome,[12],inactive
same,outcome,[17],inactive
same,outcome,[13],inactive
same,outcome,[14],inactive
C[C@]12CCC(=O)C=C1CC[C@@H]1[C@@H]2CC[C@]2(C)C(=O)CC[C@@H]12,outcome,[1],inactive
same,outcome,[19],inactive
same,outcome,[2],inactive
same,outcome,[3],inactive
same,outcome,[5],inactive
same,outcome,[6],inactive
same,outcome,[7],inactive
same,outcome,[8],inactive
same,outcome,[16],inactive
same,outcome,[10],inactive
same,outcome,[11],inactive
same,outcome,[20],inactive
same,outcome,[17],inactive
same,outcome,[13],inactive
same,outcome,[14],inactive
